The campaign covered roughly 16,000 compounds. About 4,000 (25%) were called active. About 26% were inconclusive and are not listed. Calls come from the whole dose curve; as a rule, active = well fitted curve in the direction sought with a large enough effect; inconclusive = small, poorly fitted or top-dose-only effect, or effect the other way; inactive = no such curve, though single readings can be large or run the other way. A selection follows.
target: Cytochrome P450 2C9 (Homo sapiens) (UniProt P11712); test: Cytochrome panel assay with activity outcomes; settings: recombinant CYP, pro-luciferin dealkylation, luminescence, p450-cyp2c9; series mostly up to 57.1 µM; activity, negative = inhibition: at the top concentration
Sequence (P11712 whole entry, looked up): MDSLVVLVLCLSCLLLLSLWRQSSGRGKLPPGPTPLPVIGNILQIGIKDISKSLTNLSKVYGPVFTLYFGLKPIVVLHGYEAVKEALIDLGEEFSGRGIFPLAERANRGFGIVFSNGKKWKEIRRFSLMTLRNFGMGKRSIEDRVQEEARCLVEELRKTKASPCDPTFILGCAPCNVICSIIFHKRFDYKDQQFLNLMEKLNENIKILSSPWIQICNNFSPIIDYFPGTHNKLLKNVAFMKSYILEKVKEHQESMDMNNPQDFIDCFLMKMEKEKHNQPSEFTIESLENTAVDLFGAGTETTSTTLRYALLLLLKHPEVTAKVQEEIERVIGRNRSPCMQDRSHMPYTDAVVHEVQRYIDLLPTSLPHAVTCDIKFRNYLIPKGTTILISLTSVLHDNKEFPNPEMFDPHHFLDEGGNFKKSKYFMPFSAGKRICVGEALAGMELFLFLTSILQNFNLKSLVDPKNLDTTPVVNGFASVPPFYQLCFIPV
% is set by controls: 0 for no effect and ±100 for the full control effect.

AC50, active:
CCC/C=C(\CCC)C(NS(=O)(=O)c1ccc(C(F)(F)F)cc1)c1ccc(C(=O)OC)cc1 (configuration not stated) 3.16 µM
COC(=O)[C@@]1(Cc2ccc(OC)cc2)[C@H]2c3cc(C(=O)N4CCCC4)n(CCCNc4ncc(C(F)(F)F)cc4Cl)c3C[C@H]2CN1C(=O)c1ccccc1 7.94 µM
Cc1cc(C2C(C#N)=C(N)OC3=C2C(=O)CC(C)(C)C3)c(C)s1 (configuration not stated) 7.08 µM
CSc1nc(NC2CCCC2)c([N+](=O)[O-])c(NC2CCCC2)n1 2 µM
COc1ccc(C(C(=O)Nc2ccc(F)cc2)N(C(=O)Cn2nnc3ccccc32)C2CC2)cc1 (configuration not stated) 12.6 µM
CC(C)=CC(=O)Nc1nnc(C(C)C)s1 10 µM
CCC(=O)N(Cc1ccco1)c1nc(-c2ccccc2)cs1 2.51 µM
COC(=O)c1cc(NS(=O)(=O)c2ccc(N3CCCCC3)c([N+](=O)[O-])c2)cc(C(=O)OC)c1 0.631 µM
O=S(=O)(c1ccc(Cl)s1)N1CCc2ccccc2C1 28.2 µM
Cc1ccc(S(=O)(=O)/N=C2/NC(=O)/C(=C/c3cccnc3)S2)cc1 0.0794 µM
COc1ccc(CCn2c(=N)c(C(=O)NCc3ccco3)cc3c(=O)n4ccccc4nc32)cc1 20 µM
Cc1ccc(OCCCN2C(=O)C(=O)c3cccc(C)c32)cc1 8.91 µM
O=C(Nc1cccc(-c2cn3cccnc3n2)c1)c1ccco1 12.6 µM
COc1ccc2c(Cl)c(C(=O)NCCCn3ccnc3)sc2c1Cl 0.891 µM
CCOC(=O)N1CCN(c2nc(-c3ccco3)cc(C(F)(F)F)n2)CC1 1.12 µM
Cc1cc(O)c(-c2cc(O)c(C)cc2O)cc1O 1.26 µM
COC(=O)C1(C)C=C2C(=C(c3ccccc3)C(=O)C2C)CN1 (configuration not stated) 10 µM
O=C(NCCc1c[nH]c2ccccc12)[C@@H]1C[C@H]1[C@@H](NP(=O)(c1ccccc1)c1ccccc1)c1ccccc1 0.251 µM
C[C@@H](CCCCC(=O)Nc1ccc(C(F)(F)F)cc1)NCCc1cnc[nH]1 7.94 µM
CCc1nc(SCC(=O)NCCc2ccccc2)c2oc3ccccc3c2n1 1.12 µM
COc1ccc(C(=O)NC(=S)NC(C)(C)C)cc1Br 10 µM
O=C(NCc1ccccc1)C12CN(Cc3ccccc3)CC1C(c1cccc([N+](=O)[O-])c1)=NO2 (configuration not stated) 7.94 µM
CCOC(=O)C1=C(C)NC(C)=C(C(=O)OC)[C@H]1c1cccc([N+](=O)[O-])c1 0.158 µM
Cc1cc(C)c(C(N)=O)c(SCC(=O)c2ccc(Cl)cc2)n1 12.6 µM
CC(CCc1ccccc1)NC(=O)/C=C/c1ccccc1 (configuration not stated) 7.08 µM
O=S1(=O)C=C(SCc2cccc(Cl)c2)Nc2ccccc21 1.58 µM
COc1ccc2oc(C(=O)c3ccccc3)c(N)c2c1 11.2 µM
COc1cccc(C2=CC(c3ccccc3)n3nnnc3N2)c1 (configuration not stated) 0.501 µM
COc1ccc(OC)c(C2C(C(=O)Nc3nc4ccccc4s3)=C(C)NC3=C2C(=O)CCC3)c1 (configuration not stated) 0.631 µM
CCOC(=O)N1CCN(c2c(-c3ccccc3)c3cc(Cl)ccc3[nH]c2=O)CC1 1.26 µM
COc1ccc(CCCC(=O)NC2CCCCC2)cc1 10 µM
O=C(O)c1[nH]c2c([N+](=O)[O-])cc([N+](=O)[O-])cc2c1C(=O)O 3.16 µM
C/C(=N\Nc1ccc([N+](=O)[O-])cc1)c1cccc(N)c1 5.62 µM
CC(C)CC(=O)N1CCN(Cc2cccc(F)c2)CC1 0.0251 µM

AC50, inactive:
CS(=O)(=O)N1CCC[C@@]2(CCN(c3ccccn3)C2)C1
C/C(=N\NC(=S)Nc1ccc(F)cc1)C1CC1

activity, negative = inhibition, inactive:
O=c1cc(CN2CCN(c3ccc(F)cc3)CC2)c2cc3c(cc2o1)CCCC3 -15.2%
CC(=O)O[C@]1(C)N=NC2(CCCCC2)O1 16.8% [at 11.4 µM]
O=C1c2cccnc2C(=O)N1Cc1ccc(F)cc1 17%
Cc1ccc(OCC(=O)NNC(=O)c2cc3ccccc3o2)cc1 -5.57%
CN(C)Cc1ccccc1-c1nccc(NCc2cccs2)n1 13.4% [at 2.29 µM]
CCc1cc2c(nc1CC)CCN(CC/C(C)=N/OC[C@@H](O)[C@@H]1O[C@@H]3OC(C)(C)O[C@@H]3[C@H]1O)C2 -13.5% [at 11.4 µM]
Cc1cccc(N2CC(O)=C(c3nc4ccccc4n3C)C2=N)c1 -8.08%
Cc1cc2c(=O)[nH]c(N)nc2nc1C 0.234% [at 11.4 µM]
O=C(O)c1cc2ccccc2c(S(=O)(=O)O)c1O 10.7% [at 11.4 µM]
CN(C(=O)CN(CCO)CC(=O)N(C)C(C)(C)Cc1ccccc1)C(C)(C)Cc1ccccc1 -21.7% [at 25.6 µM]
Cc1nn(CC(=O)NCCN2CCOCC2)c(C)c1[N+](=O)[O-] 10.2%
NC(=O)[C@@H]1CCCN1Cc1ccc2c(c1)OCO2 -2.9% [at 11.4 µM]
Cc1ccc(C)c(/C(=N\N=C(N)N)C2CC2)c1 -5.2% [at 11.4 µM]
CCOC(=O)N1CCN(C(=O)CCn2nc(-c3ccccc3)ccc2=O)CC1 -13.9%
Cc1ccc2c(c1)N(CC(=O)NC1CCC(C)CC1)C(=O)CO2 (configuration not stated) -22.9%
C=CCOc1c2ccc(C(=O)NC3CCCc4ccccc43)cc2nn1C (configuration not stated) -24.9%
Cn1cc(-c2nc3cnc(Oc4ccccc4)nc3n(C)c2=O)c2ccccc21 9.76%
CC(=O)NC(CCS(C)(=O)=O)C(=O)Nc1c(F)cccc1F (configuration not stated) -3.82%
Cc1ccc(C(C(=O)NC2CCCCC2)N2CCN(C(=O)c3ccco3)CC2)cc1 (configuration not stated) -17.6%
CN(C)Cc1ccccc1-c1ccc2ncnc(N3CCOCC3)c2c1 8.68% [at 2.29 µM]
CN(C)c1ccc(-c2cncnc2Nc2ccccc2)cc1 -6.76% [at 2.29 µM]
COc1ccccc1NC(=O)N1CCCC1C(=O)NCc1ccc2c(c1)OCO2 (configuration not stated) -21.5%
C#CCSc1nnc(-c2sc3ccccc3c2Cl)o1 -29.7%
Cc1cc(C)c[n+](CC(=O)c2cc3ccccc3oc2=O)c1 1.98%
COc1ccc(NC(=O)N2CCC3(CC2)CCN(C(=O)c2csnn2)CC3)cc1 -5.5%
C[C@@H](c1ccccc1)N1C(=O)[C@H]2[C@@H]3[C@H](O)[C@H](O)CC(=O)[C@H]3CC[C@H]2C1=O -15.7% [at 11.4 µM]
CC(=O)Nc1ccc(NC(=O)C2CCN(S(=O)(=O)c3cccc4nonc34)CC2)cc1 -16.4%
CCN1C(=O)[C@H]2[C@H]3[C@H](O)[C@H](O)C/C(=N/NC(=O)OCc4ccccc4)[C@@H]3CC[C@@H]2C1=O -4.03% [at 11.4 µM]
O=C(O)CC(O)C(=O)O (configuration not stated) -7.21%
Cc1cccc(CNc2cc(-c3cccc(C#N)c3)ncn2)c1 3.34% [at 2.29 µM]
C/C(=C(/CCO)SSC[C@@H]1CCCO1)N(C=O)Cc1cnc(C)nc1N 15.4% [at 25.6 µM]
COc1ccc2c(c1OC)C(=O)N(C(C)C(=O)O)C2=O (configuration not stated) 9.64%
O=C(Oc1ccccc1)N1CCC2(CC1)CCN(c1cccc(-c3ccccc3)c1)CC2 -2.21%
COc1nc(/C(N)=N/O)nc(N2CCCCC2)n1 -22.5%
Cc1cccc(OCCCC(=O)Nc2ccccc2C(F)(F)F)c1 47.3%
O=C(NCCc1ccccc1)C(=O)NN=C1CCCC1 -22.4%
C=C1CCO[C@@]2([C@H](O)[C@@](C)(O)CO)NC(=O)[C@]1(O)NC2=O 5.79% [at 11.4 µM]
O=C(NCCCN1CCc2ccccc2C1)C1CCN(S(=O)(=O)N2CCCC2)CC1 -27%
CCN(CC)CCn1c(=S)[nH]c2cc3c(cc2c1=O)OCO3 -28.2%
CN1CCN(c2nc(-c3cccnc3)nc3ccccc23)CC1 16.9% [at 2.29 µM]
CNc1ncnc2ccc(-c3ccccc3OC)cc12 2.7% [at 2.29 µM]
Clc1ccccc1-c1cc(NCc2cccnc2)ncn1 -1% [at 2.29 µM]
COC(=O)C/C=C\[C@@H](C)[C@@H](CO)NS(=O)(=O)c1ccc(C)cc1 -7.12% [at 11.4 µM]
O=C(Nc1cccc(F)c1)N1CCC2(CC1)CCN(C(=O)c1csnn1)CC2 -10.3%
CCCC(=O)Nc1cc(-c2cn3cccnc3n2)ccc1OC -21.9%
O=C1[C@H]2[C@H]3[C@H](O)[C@H](O)C/C(=N/OC[C@@H](O)COCc4ccco4)[C@@H]3CC[C@@H]2C(=O)N1C[C@@H]1CCCO1 39.3% [at 11.4 µM]
Cc1ccccc1OCCCN1CCCC1 -3.29%
CCn1c(SCC(=O)OC)nnc1C1CCCCC1 3.81%
COc1ccc(NC(=O)N2CCCC3(CCN(C(=O)c4cccc(F)c4)CC3)C2)cc1 -14.3%
COCC(=O)N1CCC2(CCN(Cc3ccccc3OC)CC2)CC1 5.33%
COc1ccccc1CN1CC2(CCN(C(=O)c3ccncc3)CC2)C1 2.75%
C=CC1=C[C@@H](O)C2OC2C12OCCCO2 (some centres not stated) 12.2% [at 11.4 µM]
Cc1cnc(CNc2ccnc(-c3ccccc3C)n2)cn1 11.5% [at 2.29 µM]
CNC(=O)NC(=O)CSc1nnc(-c2ccco2)n1Cc1ccccc1 -10%
CCOC(=O)C1CCN(C(=O)C2CCN(S(=O)(=O)N3CCCC3)CC2)CC1 -26.3%
C/C(CCN1CCCc2nc(C)c(C)cc21)=N\O[C@@H](C)CN1CCCCc2nc(C)c(C)cc21 -3.15% [at 11.4 µM]
